Compound activity as filed in PubChem.
KB-3-1 tox: KB-3-1 parental cell cytotoxicity | hit rate 1.4% among 400,000 | AID 1347075 | Potency, µM (top dose mostly 46.1 µM), hits mostly cytotoxic | KB-3-1 viability, CellTiter-Glo ATP luminescence, 72 h; also: nearly all actives have a fitted effect of over 60% in size
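72 h, 37 °C compound treatment of KB-3-1 parental cells; CellTiter-Glo added, 10 min, luminescence read. Data corrected against DMSO-only plates and normalized before curve fitting.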
KB-V1 cytotox: kills drug-selected multidrug resistant KB-V1 cells | KB-V1 MDR cells viability, CellTiter-Glo, 72 h | Potency, µM (series often up to 46.1 µM), hits mostly cytotoxic | hit rate 3.4% among 400,000 | AID 1347076; also: nearly all actives have a fitted effect of over 60% in size
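Following 72 h at 37 degrees C with compound, KB-V1 cell viability was read by CellTiter-Glo luminescence, medium being phenol-red-free DMEM plus 10% FBS; concentration-response parameters came from normalized, curve-fitted qHTS data.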
MCF10A rereplic: inducers of DNA re-replication in MCF 10A breast cells; MCF 10A DNA re-replication, Hoechst nuclear intensity, 48 h; Potency, µM (titrated, usually from 46.1 µM), hits mostly activators; hit rate 2.9% among 350,000; AID 624296; also: nearly all actives have a fitted effect of over 50% in size
PINK1 expr mod: changes PINK1 expression; PINK1 immunofluorescence, high-content cytometry, 24 h; Potency, µM (titrated, usually from 76.6 µM), most hits filed as activators; hit rate 0.2% among 410,000; AID 624263; active = well fitted activation curve with a large enough effect; inconclusive = small, poorly fitted or top-dose-only effect; cell line not stated here; also: nearly all actives have a fitted effect of over 65% in size
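Cells are seeded, rested 12 hours, then given compound at five concentrations or DMSO for 24 hours. After fixation, blocking and antibody staining, PINK1 amount and mitochondrial localization are scored; CCCP serves as control.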
PTAP TSG101 blk: blocks PTAP/TSG101 interaction to inhibit HIV-1 budding. Q99816. Fluorescence polarization, FITC-PTAP peptide / Tsg101 binding. Potency, µM (highest dose often 115 µM), most hits filed as inhibitors. 340,000 tested, under 10 active. AID 493005; active = well fitted inhibition curve with a large enough effect in the main read-out, with a control signal flat, not every such curve was filed as active; inconclusive = small, poorly fitted or top-dose-only effect, or effect the other way, or a change in a side signal; inactive = no such curve, though single readings can be large or run the other way
Target sequence (Q99816 whole entry, looked up): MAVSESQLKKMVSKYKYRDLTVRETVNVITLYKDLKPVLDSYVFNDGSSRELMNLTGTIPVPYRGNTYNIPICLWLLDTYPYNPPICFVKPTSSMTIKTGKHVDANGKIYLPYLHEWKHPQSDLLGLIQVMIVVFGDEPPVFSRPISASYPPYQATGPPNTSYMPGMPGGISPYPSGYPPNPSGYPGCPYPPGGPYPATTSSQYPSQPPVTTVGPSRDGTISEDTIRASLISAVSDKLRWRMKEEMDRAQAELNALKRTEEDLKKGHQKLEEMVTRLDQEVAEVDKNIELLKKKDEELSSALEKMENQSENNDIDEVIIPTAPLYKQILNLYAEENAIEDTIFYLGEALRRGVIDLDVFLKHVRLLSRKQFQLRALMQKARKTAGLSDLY
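Fluorescence polarization binding of Tsg101 binding domain (10 uM final) to FITC-labeled PTAP peptide (50 nM final) in HEPES pH 7.5 buffer with NaCl, Tween 20, EDTA, TCEP. Compounds added before peptide; binding 20 min at RT.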
SW480 rereplic: DNA re-replication induction in SW480 cells; SW480 DNA re-replication, Hoechst DNA content imaging, 48 h; hit rate 1.8% among 340,000; Potency, µM (series often up to 46.1 µM), usual class: activators; AID 624297; also: nearly all actives have a fitted effect of over 55% in size
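Image-based DNA-content assay: after two days of treatment, nuclei were labelled with the DNA dye Hoechst and imaged, and hits were compounds raising the count of nuclei showing high fluorescence intensity.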
Hits are given with their value; . = inactive; ? = inconclusive; / = no result shown; [ ] = remark or other dose. Compounds with a hit are over-represented: about 6.8% of the library has one in this group of screens. Unless noted, calls follow the shape of the dose curve; as a rule, active = well fitted curve in the direction sought with a large enough effect; inconclusive = small, poorly fitted or top-dose-only effect, or another doubt; inactive = no such curve, though single readings can be large; an effect the other way counts as inactive or inconclusive.

SMILES	KB-3-1 tox	KB-V1 cytotox	MCF10A rereplic	PINK1 expr mod	PTAP TSG101 blk	SW480 rereplic
Cc1nonc1OCC(C)(COc1nonc1C)NC(=O)c1ccc(Cl)cc1	?	4.1µM	.	.	.	.
O=C(Cc1ccc(Cl)cc1)Nc1ccccc1N1CCN(C(=O)c2ccccc2)CC1	.	?	18.4µM	.	.	?
CC1=C(C(=O)Nc2ccccc2)C(c2ccco2)C(C#N)=C(SCC(=O)Nc2cccc(C)c2C)N1 (stereo not given)	.	.	.	?	.	.
CCOC(=O)c1sc2nc3c(SCC(=O)O)cc(C(=O)c4ccccc4O)cn3c(=O)c2c1C	.	.	.	.	.	.
CCOC(=O)c1ccc(COC(=O)c2ccc3c(c2)-c2ccccc2C3=O)cc1	.	14.6µM	.	.	.	.
CCOc1ccc(-n2c(Cc3ccccc3)nnc2SCc2nc(-c3cccs3)no2)cc1	.	?	/	.	/	/
Cc1ccc2nc(-c3ccc(NS(=O)(=O)c4c(C)n(C)c(=O)n(C)c4=O)cc3)sc2c1	.	?	7.3µM	.	.	21µM
CCOC(=O)CSc1nc2ccc(NC(=O)COc3ccccc3)cc2s1	.	.	/	.	/	/
CCc1ccc(OCC(=O)N/N=C(\C)c2ccccc2OC(F)F)cc1	.	16µM	?	.	.	.
COc1ccc(N2CCN(C(CNC(=O)C(=O)NCC3CCCO3)c3ccco3)CC2)cc1 (stereo not given)	.	4.1µM	.	.	.	.
CCc1nn2c(=O)cc(COC(=O)c3ccccc3NC(=O)C3CCCCC3)nc2s1	/	/	/	.	/	/
Cc1cnc2c(C)cccc2c1C	.	.	/	/	/	/
O=C(c1cc(-c2ccc(Cl)c(Cl)c2)on1)N1CCCCC1	.	14.6µM	.	?	.	.
N#CCCn1cc(C(=O)Nc2ccc(C(=O)O)cc2)c(-c2ccc([N+](=O)[O-])cc2)n1	.	.	.	.	.	.
CN(C)c1ccc(CNC(=O)c2ccc(NC(=O)c3nsc4ccccc34)cc2)cc1	.	.	/	.	/	/
Cc1cc(C(=O)N2CCN(c3cccc(C)c3C)CC2)c2c(C)nn(-c3ccccc3)c2n1	?	.	/	.	/	/
Cn1c(SCC(=O)NCC2CCCO2)ncc(C(=O)Nc2ccc(Cl)cc2)c1=O (stereo not given)	?	.	18.4µM	.	.	4.61µM
COc1cccc(C(C(=O)NC2CCCC2)N(Cc2ccco2)C(=O)c2ccco2)c1OC (stereo not given)	.	2.9µM	.	.	.	.
O=C(Nc1cccc(S(=O)(=O)N2CCCCC2)c1)c1ccc(OCC2CCCO2)cc1 (stereo not given)	.	8.2µM	.	.	.	.
O=C(O)c1cccnc1Nc1ccc(Cl)cc1	7.31µM	11.6µM	.	.	.	?
CN1c2ccccc2N(C)C1(C)c1ccccc1	.	.	?	?	.	5.8µM
Cc1ccc(/C=N/NC(=O)CSc2nc3ccccc3n2C)s1	.	15µM	?	.	.	.
CCc1cccc(NC(=O)CN(C)S(=O)(=O)c2ccc3c(c2)n(C)c(=O)c(=O)n3C)c1	.	.	/	.	/	/
CCC(C)N(C)Cc1cccc(C2(O)CCN(S(=O)(=O)c3ccc(F)c(C)c3)CC2)c1 (stereo not given)	.	?	14.6µM	.	.	?
CCN1CCC(N(Cc2ccc(F)cc2)C(=O)Nc2ccc(C)c(F)c2)CC1	/	/	/	.	/	/
SMILES	KB-3-1 tox	KB-V1 cytotox	MCF10A rereplic	PINK1 expr mod	PTAP TSG101 blk	SW480 rereplic
C=CCNC(=O)/C(=C\c1ccc2c(c1)OCO2)NC(=O)c1ccc(Br)cc1	.	23.1µM	.	.	.	.
CCc1cc(=O)oc2c(C)c(O[C@@H]3O[C@H](CO)[C@@H](O)[C@H](O)[C@H]3O)ccc12	.	?	.	.	.	?
CCc1ccc(-n2nc3cc(C)c(N)cc3n2)cc1	.	.	?	.	.	?
CCOC(=O)c1sc2ccc(S(=O)(=O)N3CCOCC3)cc2c1N	.	.	.	.	.	.
Cc1c(C(=O)N(Cc2ccc(N(C)C)cc2)Cc2ccco2)oc2cc(Br)ccc12	/	/	/	.	/	/
CCOc1ccc(NC(=O)Cn2cnc3nc4c(cc3c2=O)CCCC4)cc1	.	.	/	.	/	/
COc1ccc(C(=O)N2CCCC2)cc1S(=O)(=O)N1CCOCC1	23µM	.	.	.	/	.
COc1cc(/C=N/NC(N)=O)ccc1OCC(=O)Nc1ccc(C)c(C)c1	.	.	.	.	.	.
O=C1CC(Nc2ccc(N3CCOCC3)cc2)C(=O)N1c1ccccc1 (stereo not given)	.	.	8.2µM	.	.	?
Cn1cc(/C=C/c2ccc3ccccc3n2)c2ccccc21	?	.	/	/	/	/
COc1ccc(-c2[nH]ncc2C(=O)NCc2cccc(Cl)c2)cc1	/	/	/	.	/	/
Cc1c(CCC(=O)NCCCCCC(=O)O)c(=O)oc2c(C)c3oc4c(c3cc12)CCCC4	.	.	?	.	.	.
COc1ccc2[nH]c(=O)c(CN(C(=O)c3cccc(Cl)c3)c3ccccc3C)cc2c1	.	.	/	.	/	/
O=C(NCCc1csc(-c2cccnc2)n1)c1ccc(F)c(F)c1	.	13µM	/	.	/	/
COc1ccc(NC(=O)CCS(=O)(=O)c2ccc(Cl)cc2)cc1	.	.	.	.	.	.
COC(=O)C(=C/C(C)=C/c1cccnc1)C(=O)OC	?	?	8.2µM	.	.	?
COc1ccc(-c2[nH]n(-c3ccc([N+](=O)[O-])cc3)c(=O)c2C=NCc2ccc(F)cc2)cc1	.	.	?	.	.	.
O=C(CCC1N=C2c3ccccc3N=C(SCc3ccc(F)cc3)N2C1=O)NCCc1ccccc1 (stereo not given)	.	.	/	.	/	/
CCOc1ccc(C(=O)Nc2nnc(SCc3cc(=O)n4ccccc4n3)s2)cc1	/	/	/	.	/	/
CCOC(=O)c1cc2c(=O)n3ccccc3nc2n(CCOC)c1=NC(=O)c1cc2ccccc2o1	?	?	/	.	/	/
COc1ccc(CNC(=O)c2ccc(CN3C(=O)C(C)=C(c4ccc(C)cc4)S3(=O)=O)cc2)cc1	/	/	/	.	/	/
CN(CC(=O)Nc1ccc(F)cc1)C(=O)COc1ccccc1Cc1ccccc1	?	18µM	?	.	.	.
Cc1ccc(SC(C)C(=O)Nc2ccc(S(=O)(=O)N3CCOCC3)cc2)cc1 (stereo not given)	.	11.6µM	.	.	.	.
FC(F)(F)c1cc(-c2ccccc2)nc2cc(-c3ccccc3)nn12	.	.	/	.	/	/
O=C(c1ccccc1Br)N(Cc1ccco1)C1CCS(=O)(=O)C1 (stereo not given)	.	.	/	.	/	/
SMILES	KB-3-1 tox	KB-V1 cytotox	MCF10A rereplic	PINK1 expr mod	PTAP TSG101 blk	SW480 rereplic
COc1ccc(CN2CCN(c3ccccn3)CC2)cc1OCc1ccccc1	.	9.2µM	?	.	.	.
COc1ccc(NC(=O)/C(C#N)=C\c2ccc(N3CCOCC3)o2)cc1	.	.	?	.	?	.
CC(Sc1nnc(-c2ccccc2F)n1N)C(=O)NCC1CCCO1 (stereo not given)	.	.	.	.	.	.
COc1cccc(NC(=O)Cn2c(=O)n(CCc3cccc(C)c3)c(=O)c3ccccc32)c1	.	.	/	.	/	/
CC(C)C[C@H](NC(=O)c1[nH]cnc1C(=O)Nc1ccc(CNC(=O)OC(C)(C)C)cc1)C(=O)OCc1ccccc1	.	?	18.4µM	.	.	.
Cc1cc2nn(-c3cccc4ccccc34)nc2cc1N	.	.	21µM	.	.	.
COc1ccc(-c2cc(-c3ccc(OC)c(OC)c3)n[nH]2)c(O)c1	?	2.6µM	?	.	.	.
